From PubChem
GAA inh: qHTS Assay for Inhibitors of Human alpha-Glucosidase as a Potential Chaperone Treatment of Pompe Disease | 0.005% of 200,000 active | purified human GAA, 4-MU-alpha-glucoside fluorescence | AID 1466, 2008 | Potency, µM (titrated, usually from 76.9 µM), for inactives: at the highest dose activity change, negative = inhibition, usual class: inhibitors;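 further: potency means the concentration at half of the fitted maximal effect; plate controls were uninhibited enzyme wells for no effect and no-enzyme background for full effect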
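Fluorogenic assay: 4 nM human alpha-glucosidase with 400 uM 4-methylumbelliferyl-alpha-D-pyranoside in 50 mM citrate/phosphate, 0.005% Tween-20, pH 5.0, 20 min at room temperature. Compounds tested up to 77 uM; AC50 from Hill fits.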
aGlu spleen mod: qHTS Assay for Inhibitors and Activators of Human alpha-Glucosidase From Spleen Homogenate; Lysosomal alpha-glucosidase (Homo sapiens), P10253; human spleen homogenate, 4-MU-alpha-glucoside fluorescence; Potency, µM (titrated, usually from 79.9 µM), without a hit: at the top dose activity change, negative = inhibition, most hits filed as inhibitors; 0.006% of 240,000 active; AID 2112, 2009;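 further: potency means the concentration at half of the fitted maximal effect; 0% = enzyme with vehicle and -100% = no enzyme basal signal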
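Human spleen homogenate (1 ug) incubated with compounds and 1 mM 4-methylumbelliferyl-alpha-D-glucopyranoside in pH 5.0 citrate/phosphate buffer, 37 C, 40 min. Stopped at pH 10; 4-MU fluorescence (Ex 365/Em 440 nm); AC50 by Hill fit.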
N370S GC mod: qHTS Assay for Inhibitors and Activators of N370S glucocerebrosidase as a Potential Chaperone Treatment of Gaucher Disease | 0.092% of 330,000 active | Potency, µM (doses to about 59.4 µM), inactives show at the highest dose activity change, negative = inhibition, usual class: inhibitors | N370S GC spleen homogenate, 4MU-glucoside fluorescence;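 further: potency means the concentration at half of the fitted maximal effect; 0% = full enzyme activity and -100% = no enzyme basal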
GLA inh pH 4.5: qHTS Assay for Inhibitors of Human alpha-Galactosidase at pH 4.5; Alpha-galactosidase A (Homo sapiens), P06280; purified enzyme, 4-MU-alpha-Gal fluorescence, pH 4.5; activity change, negative = inhibition, % at 105 µM; 230,000 tested, under 10 active; AID 1467, 2008;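 further: 0% = full activity with enzyme and -100% = basal without enzyme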
Target sequence (P06280 whole entry, looked up): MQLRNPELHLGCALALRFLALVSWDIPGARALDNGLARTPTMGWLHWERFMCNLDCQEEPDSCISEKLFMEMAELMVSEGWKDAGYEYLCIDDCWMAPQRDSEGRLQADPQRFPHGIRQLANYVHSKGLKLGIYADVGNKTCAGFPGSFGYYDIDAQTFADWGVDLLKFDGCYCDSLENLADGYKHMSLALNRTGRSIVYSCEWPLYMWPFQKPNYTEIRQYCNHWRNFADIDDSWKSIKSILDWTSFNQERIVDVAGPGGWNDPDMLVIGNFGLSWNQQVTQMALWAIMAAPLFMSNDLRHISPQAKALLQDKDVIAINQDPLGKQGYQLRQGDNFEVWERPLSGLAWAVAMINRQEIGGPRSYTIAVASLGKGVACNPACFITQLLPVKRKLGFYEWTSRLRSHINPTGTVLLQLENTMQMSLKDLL
GAA glycogen: qHTS Assay for Inhibitors and Activators of Human alpha-Glucosidase Cleavage of Glycogen; Lysosomal alpha-glucosidase (Homo sapiens), P10253; recombinant GAA, glycogen substrate, Amplex Red glucose oxidase fluorescence; Potency, µM (highest dose often 76.4 µM), without a hit: at the highest dose activity change, negative = inhibition, usual class: inhibitors; 0.38% of 300,000 active; AID 2100, 2009;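 further: potency means the concentration at half of the fitted maximal effect; 0% = full enzyme reaction and -100% = no-enzyme basal signal; the screen sought inhibitors and activators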
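Natural-substrate format: glycogen cleavage by 4 nM human enzyme, glucose read by Amplex Red coupling (Ex 573, Em 610 nm). Normalized to enzyme and no-enzyme controls.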
aGal spleen mod: qHTS Assay for Inhibitors and Activators of Human alpha-Galactosidase From Spleen Homogenate; human spleen homogenate, 4MU-alpha-Gal fluorescence, 40 min; Potency, µM (top dose mostly 80 µM), for inactives: top-dose activity change, negative = inhibition, hits mostly inhibitors; 0.008% of 240,000 active; AID 2107, 2009;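 further: potency means the concentration at half of the fitted maximal effect; 0% = enzyme with vehicle and -100% = no enzyme basal signal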
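Fluorogenic readout (Ex 365/Em 440 nm) of 4-methylumbelliferone released from 1 mM 4-MU-alpha-galactoside by spleen homogenate, 40 min at 37C, pH 5.0. Data normalized to no-enzyme and enzyme controls; Hill-equation AC50 from compound titrations.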
Numbers without * were called inactive; ? = inconclusive; . = no result shown; [ ] = dose if it differs, or a comment. Rows were chosen to be rich in hits. Some 0.43% of all compounds tested hit in one or more screens of this group. The call rests on the fitted dose curve; in most records, active means well fitted curve in the direction sought with a large enough effect; inconclusive means small, poorly fitted or top-dose-only effect, or another doubt; inactive means no such curve, though single readings can be large; an effect the other way counts as inactive or inconclusive.

SMILES	GAA inh	aGlu spleen mod	N370S GC mod	GLA inh pH 4.5	GAA glycogen	aGal spleen mod
S=C(NCc1ccncc1)Nc1ccc(Br)cc1	.	.	17.8µM*	.	-6.0%[76.3 µM]	.
O=[N+]([O-])c1cc(Cl)ccc1N1CCN(c2ccccc2O)CC1	-1.5%	-5.5%	-9.9%	5.3	8.84µM*	-4.8%
O=C(O)C1OC(Oc2c(-c3ccc(O)c(O)c3)oc3cc(O)cc(O)c3c2=O)C(O)C(O)C1O (configuration not stated)	1.4%[15.4 µM]	-16.7%	-21.5%	-12.4	3.98µM*	-11.7%
CCOC(=O)/C=C/CCC/C=C/C(=O)c1ccccc1	.	-6.9%	-10.9%	-1.6	.	-6.0%
CC(C)=CCc1c(O)ccc2c1OC(c1ccc(O)c(O)c1)CC2=O (configuration not stated)	.	0.6%	-18.6%	2.7	?	-3.8%
CC(=O)OC(C)C	.	-2.2%	-2.1%	.	.	-3.1%
CCOc1cc(/C=C/c2cc(C(F)(F)F)[nH]c(=O)n2)ccc1O	-8.6%	-4.5%	-15.6%	-9.7	7.88µM*	2.7%
COc1ccccc1CNc1nc(-c2ccc(N(C)C)cc2)nc2ccccc12	.	0.6%	-16.5%	-4.9	.	11.5%
CCn1cc(C(=O)NCCC(C)C)c(=O)c2cc(S(=O)(=O)N(C)C3CCCCC3)ccc21	.	.	.	.	11.0%[76.3 µM]	.
Nc1ncc(-c2ccccc2)c(-c2ccc(O)cc2O)n1	.	.	14.1µM*	.	2.6%	.
Cc1cc(C(F)(F)F)nn1CC(=O)NNC(=S)Nc1ccc(Cl)cc1	-4.0%	1.4%	1.2%	6.4	-4.8%	5.6%
NC(=Nc1ccccc1)NC(=O)c1nc(Cl)c(N)nc1N	.	-2.3%	1.5%	-2.4	.	0.3%
COc1cc(C2NC(=O)NC(C)=C2C(=O)OCc2ccc(C)cc2)cc(OC)c1O (configuration not stated)	1.0%	9.7%	-0.4%	4.5	9.92µM*	7.8%
C=C(C(C)=O)C(O)/C=C/c1ccco1 (configuration not stated)	.	-8.4%	-6.0%	-7.1	.	-0.8%
CN1C(=O)/C(=C/C=C2\SCCN2C)N(C)C1=S	?	-3.1%	-10.1%	-10.9[21.1 µM]	11.2µM*	-2.6%
CC(=O)N1CCN(CC(=O)Nc2cc([N+](=O)[O-])ccc2Cl)CC1	4.0%	3.0%	-9.2%	-2.4	-0.1%	4.2%
COc1ccc(N(CC(=O)NCc2ccc(C)cc2)S(=O)(=O)c2c(C)[nH]c(=O)[nH]c2=O)cc1	.	.	8.91µM*	.	-3.3%[76.3 µM]	.
Cc1ccc2nsnc2c1S(=O)(=O)Nc1cccc2cccnc12	.	4.2%	8.0%	.	.	2.1%
O=c1ccc2cc3ccoc3cc2o1	.	13.7%	3.5%	-2.6	-5.8%[76.3 µM]	-9.7%
CC(C)N1C(=O)CC(Nc2ccc(N3CCOCC3)cc2)C1=O (configuration not stated)	-6.0%	-2.5%	.	-12.7	25.1µM*	1.1%
Fc1ccc(Nc2nc(-c3ccoc3)nc3ccccc23)cc1	.	4.8%	15.8µM*	.	.	4.1%
C=CCN(C)CCCCCCOc1ccc(C(=O)c2ccc(Br)cc2)c(F)c1	.	-2.0%	-19.8%	.	.	-3.2%
CC(=O)c1ccc2c(c1)Nc1ccccc1S2	-2.2%	-4.7%	3.1%	-3.2	31.4µM*	-10.2%
COc1ccccc1N(C(=O)CCl)c1cn(C(C)=O)c2ccccc12	.	-2.9%	4.7%	-5.0	-1.6%	-8.1%
CCOC(=O)C1=C(c2ccccc2)N(C)C(=O)NC1c1ccc(O)c(OC)c1 (configuration not stated)	-5.4%	4.4%	3.0%	-4.2	?	5.1%
